The text below walks through data of ChEMBL document CHEMBL1961873, “Compounds: GSK PKIS; Assays: Nanosyn kinase panel” (2012).

The target in experiment [1] is Serine/threonine-protein kinase PAK 1 (Homo sapiens) (UniProt Q13153). As to conditions: at 0.1 µM.
For experiment [2] the target is unchanged. Particulars: at 1 µM.
In experiment [3] the target is Serine/threonine-protein kinase PAK 2 (Homo sapiens) (UniProt Q13177). As to conditions: at 0.1 µM.
For experiment [4] the target is unchanged. As to conditions: at 1 µM.
Experiment [5] has as its target Serine/threonine-protein kinase PAK 3 (Homo sapiens) (UniProt O75914). As to conditions: at 0.1 µM.
For experiment [6] the target is unchanged. Particulars: at 1 µM.
The target of experiment [7] is Serine/threonine-protein kinase PAK 5 (Homo sapiens) (UniProt Q9P286). Particulars: at 0.1 µM.
For experiment [8] the target is unchanged. As to conditions: at 1 µM.
Experiment [9] has as its target Serine/threonine-protein kinase PAK 6 (Homo sapiens) (UniProt Q9NQU5). As to conditions: at 0.1 µM.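 Also: mean PAK6 inhibition reported from the GSK PKIS screen.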
For experiment [10], the target named is Serine/threonine-protein kinase 26 (Homo sapiens) (UniProt Q9P289). As to conditions: at 1 µM.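 Also: mean inhibition of MST4 kinase activity, reported from the GSK PKIS inhibitor-set screening panel.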

The inhibition is the relative decrease from the control value, in per cent.

Sequence of Serine/threonine-protein kinase PAK 3 (Homo sapiens) (O75914 whole entry, looked up): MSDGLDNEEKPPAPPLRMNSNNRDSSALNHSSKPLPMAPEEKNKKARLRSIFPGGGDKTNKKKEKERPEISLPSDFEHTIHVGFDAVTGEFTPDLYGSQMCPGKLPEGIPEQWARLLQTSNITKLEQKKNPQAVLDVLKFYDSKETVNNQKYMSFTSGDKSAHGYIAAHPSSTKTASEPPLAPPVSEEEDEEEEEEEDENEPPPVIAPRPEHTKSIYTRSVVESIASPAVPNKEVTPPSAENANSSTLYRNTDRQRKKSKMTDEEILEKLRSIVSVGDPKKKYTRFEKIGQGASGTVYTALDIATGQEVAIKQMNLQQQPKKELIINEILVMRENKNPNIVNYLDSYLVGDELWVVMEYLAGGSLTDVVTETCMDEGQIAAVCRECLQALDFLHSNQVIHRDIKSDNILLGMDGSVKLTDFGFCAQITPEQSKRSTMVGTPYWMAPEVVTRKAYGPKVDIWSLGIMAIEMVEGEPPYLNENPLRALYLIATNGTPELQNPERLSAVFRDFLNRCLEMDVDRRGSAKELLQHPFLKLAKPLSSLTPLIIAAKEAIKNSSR
Sequence of Serine/threonine-protein kinase PAK 5 (Homo sapiens) (Q9P286 whole entry, looked up): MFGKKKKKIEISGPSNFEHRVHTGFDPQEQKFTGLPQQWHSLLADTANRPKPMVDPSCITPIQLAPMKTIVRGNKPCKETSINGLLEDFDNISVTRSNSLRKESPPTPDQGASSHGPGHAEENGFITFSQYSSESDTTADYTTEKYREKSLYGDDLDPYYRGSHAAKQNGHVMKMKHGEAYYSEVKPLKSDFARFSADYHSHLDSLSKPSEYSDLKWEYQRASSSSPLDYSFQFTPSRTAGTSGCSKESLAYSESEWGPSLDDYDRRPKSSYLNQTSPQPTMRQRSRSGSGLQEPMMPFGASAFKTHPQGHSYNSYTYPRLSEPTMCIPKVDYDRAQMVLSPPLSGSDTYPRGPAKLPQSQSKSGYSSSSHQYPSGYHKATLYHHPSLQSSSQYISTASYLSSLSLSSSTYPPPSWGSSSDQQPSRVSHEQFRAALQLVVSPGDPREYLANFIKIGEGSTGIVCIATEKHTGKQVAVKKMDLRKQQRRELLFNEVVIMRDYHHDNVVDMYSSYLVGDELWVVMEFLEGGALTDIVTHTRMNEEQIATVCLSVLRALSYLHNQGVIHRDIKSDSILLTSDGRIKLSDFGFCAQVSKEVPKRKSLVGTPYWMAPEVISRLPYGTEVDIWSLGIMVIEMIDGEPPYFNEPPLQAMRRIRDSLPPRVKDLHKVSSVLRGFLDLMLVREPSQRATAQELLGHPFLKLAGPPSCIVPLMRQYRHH
Sequence of Serine/threonine-protein kinase 26 (Homo sapiens) (Q9P289 2-416 limits assumed): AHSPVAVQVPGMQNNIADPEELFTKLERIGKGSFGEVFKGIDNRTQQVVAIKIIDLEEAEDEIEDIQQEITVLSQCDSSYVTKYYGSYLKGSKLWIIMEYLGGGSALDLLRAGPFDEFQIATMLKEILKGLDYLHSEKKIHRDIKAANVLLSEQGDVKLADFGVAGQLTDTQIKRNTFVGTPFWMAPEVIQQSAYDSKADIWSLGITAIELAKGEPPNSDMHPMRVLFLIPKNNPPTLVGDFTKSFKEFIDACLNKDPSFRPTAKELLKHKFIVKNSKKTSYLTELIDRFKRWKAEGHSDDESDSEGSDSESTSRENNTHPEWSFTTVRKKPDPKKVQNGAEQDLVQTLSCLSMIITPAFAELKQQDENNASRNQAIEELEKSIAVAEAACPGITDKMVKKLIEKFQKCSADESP
Sequence of Serine/threonine-protein kinase PAK 6 (Homo sapiens) (Q9NQU5 whole entry, looked up): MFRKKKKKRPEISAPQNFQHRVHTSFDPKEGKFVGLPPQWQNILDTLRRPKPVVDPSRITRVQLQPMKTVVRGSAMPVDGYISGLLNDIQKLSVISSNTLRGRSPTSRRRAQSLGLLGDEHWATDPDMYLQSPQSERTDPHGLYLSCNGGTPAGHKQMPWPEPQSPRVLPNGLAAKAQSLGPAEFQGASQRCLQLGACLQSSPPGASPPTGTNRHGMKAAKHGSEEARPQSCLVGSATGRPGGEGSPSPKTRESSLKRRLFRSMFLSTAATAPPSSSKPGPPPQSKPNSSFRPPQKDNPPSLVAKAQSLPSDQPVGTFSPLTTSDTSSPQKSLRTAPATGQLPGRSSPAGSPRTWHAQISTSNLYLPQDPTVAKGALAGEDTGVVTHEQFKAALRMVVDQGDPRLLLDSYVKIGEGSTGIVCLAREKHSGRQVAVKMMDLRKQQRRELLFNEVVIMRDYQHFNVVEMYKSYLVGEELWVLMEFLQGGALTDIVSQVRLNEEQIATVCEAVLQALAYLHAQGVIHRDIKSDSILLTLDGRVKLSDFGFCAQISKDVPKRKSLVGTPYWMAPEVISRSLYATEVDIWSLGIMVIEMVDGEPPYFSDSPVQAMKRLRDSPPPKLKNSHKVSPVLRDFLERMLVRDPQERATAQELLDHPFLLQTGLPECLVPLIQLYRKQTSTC
Sequence of Serine/threonine-protein kinase PAK 2 (Homo sapiens) (Q13177 whole entry): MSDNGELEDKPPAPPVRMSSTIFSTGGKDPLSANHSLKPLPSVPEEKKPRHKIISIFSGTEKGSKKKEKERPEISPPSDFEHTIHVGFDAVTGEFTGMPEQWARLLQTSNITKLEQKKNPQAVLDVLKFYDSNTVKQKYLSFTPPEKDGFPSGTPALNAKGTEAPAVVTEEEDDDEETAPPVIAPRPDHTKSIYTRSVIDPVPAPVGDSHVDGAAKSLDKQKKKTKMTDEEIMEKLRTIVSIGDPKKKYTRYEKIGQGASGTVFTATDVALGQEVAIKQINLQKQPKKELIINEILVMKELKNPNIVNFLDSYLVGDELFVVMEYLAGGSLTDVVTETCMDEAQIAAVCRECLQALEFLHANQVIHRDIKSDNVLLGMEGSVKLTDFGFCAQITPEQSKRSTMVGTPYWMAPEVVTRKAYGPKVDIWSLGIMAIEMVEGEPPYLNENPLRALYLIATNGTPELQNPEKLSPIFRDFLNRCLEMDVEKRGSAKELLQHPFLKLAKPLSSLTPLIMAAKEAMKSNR
Sequence of Serine/threonine-protein kinase PAK 1 (Homo sapiens) (Q13153 whole entry): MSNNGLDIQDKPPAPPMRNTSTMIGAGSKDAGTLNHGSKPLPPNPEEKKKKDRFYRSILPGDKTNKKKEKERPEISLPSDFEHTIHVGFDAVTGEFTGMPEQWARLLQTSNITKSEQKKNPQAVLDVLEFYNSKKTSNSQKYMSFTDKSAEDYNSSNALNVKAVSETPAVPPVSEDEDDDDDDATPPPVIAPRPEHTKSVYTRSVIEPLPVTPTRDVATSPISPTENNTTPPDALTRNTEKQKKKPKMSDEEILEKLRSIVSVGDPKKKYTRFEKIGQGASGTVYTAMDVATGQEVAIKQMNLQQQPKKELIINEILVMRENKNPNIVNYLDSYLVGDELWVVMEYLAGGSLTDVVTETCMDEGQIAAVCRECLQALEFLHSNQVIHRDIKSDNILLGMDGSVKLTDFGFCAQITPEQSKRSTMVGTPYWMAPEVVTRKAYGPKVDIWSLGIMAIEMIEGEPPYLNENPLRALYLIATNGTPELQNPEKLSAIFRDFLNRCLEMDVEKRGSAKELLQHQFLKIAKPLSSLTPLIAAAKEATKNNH

In the case of `C[C@@H](Oc1cc(-n2cnc3ccc(OCC4CCN(C)CC4)cc32)sc1C(N)=O)c1ccccc1C(F)(F)F`, the inhibition was -2.64% in experiment [1]; 0.44% in [2]; -1.54% in [3]; -2.14% in experiment [4]; -1.81% in experiment [5]; 0.3% in experiment [6]. For the same molecule, the inhibition is -2.43% in [7], -1.92% in experiment [8] and 1.47% in [9].

Take `CS(=O)(=O)Nc1cccc(-c2ccc3c(NC(=O)C4CC4)n[nH]c3c2)c1`: the inhibition was 1.22% in experiment [10]; 2.69% in experiment [1]; 3.3% in [2]; 0.99% in experiment [3]; 0.37% in experiment [4]; 0.48% in [5]. For the same molecule, the inhibition in experiment [6] was 1.23%; in experiment [9] it was -7.16%.

For the molecule `[O-][S+]1CCN(Cc2ccc(-c3ccc4ncnc(Nc5ccc(OCc6ccccc6)c(Cl)c5)c4c3)o2)CC1`, the inhibition in [10] came out at 1.64%; in experiment [1], 2.5%; in [2], 4.24%; in experiment [3] it was 0.11%; in [4], 0.24%; in [5], 0.99%. The inhibition in experiment [6] is 2.19%; in experiment [7] it was 2.51%; in [8], 1.72%; in experiment [9], -9.51%.

Regarding `N#Cc1c(NC(=O)c2ccccc2F)sc2c1CCCC2`, the inhibition in experiment [10] was 1.28%; in [1], -3.89%; in experiment [2] it was 1.46%; in experiment [3], -2.11%; in experiment [4] it was -1.55%; in [5], -2.48%. Besides, the inhibition was -1.16% in experiment [6], -5.99% in [7], -0.86% in [8] and 2.44% in experiment [9].

On to `COc1cc(/C=N/Nc2ncnc3c2cnn3C(C)C)ccc1O`, for which the inhibition in [10] was 3.49%; in experiment [1], 3.62%; in experiment [2], 2.53%; in experiment [3], -0.56%; in experiment [4] it was -0.45%; in [5], -3.86%. Further, the inhibition in experiment [6] was 1.26%; in experiment [8], 4.69%; in experiment [9], -0.32%.

For `CC(C)c1ccc(Nc2nccc(-c3cnn4ncccc34)n2)cc1`, the inhibition in experiment [10] worked out at 2.8%; in [1] it was 2.05%; in experiment [2], 3.55%; in experiment [3], 1.06%; in experiment [4], 0.9%; in [5], 1.95%. Further, the inhibition was 2.33% in [6], -3.7% in [7], 2.48% in experiment [8] and -6.25% in [9].

`CCn1c(-c2nonc2N)nc2ccc(F)cc21`: the inhibition in [10] was 3.36%; in experiment [1], 12%; in [2], 11.2%; in [3], 3.1%; in experiment [4] it was 3.8%; in experiment [5] it was 7.78%. Further, the inhibition in [6] was 6.52%; in experiment [7] it was -1.6%; in experiment [9], 2.06%.

As for `Nc1ccc(C#Cc2cncnc2Nc2ccc(OCc3cccc(F)c3)c(Cl)c2)cc1`, the inhibition was -2.17% in [10]; 0.57% in experiment [1]; 1.46% in experiment [2]; 0.83% in experiment [3]; 0.22% in experiment [4]; 3.57% in [5]. Further, the inhibition in experiment [6] is 2.79%; in [7], 0.61%; in [8], 2.79%; in experiment [9] it was -4.23%.

For the molecule `COc1cccc(-n2ncc3c(N/N=C/c4ccc(S(C)(=O)=O)cc4)ncnc32)c1`, the inhibition in experiment [10] is 2.58%; in experiment [1] it was 2.37%; in [2], 3.02%; in [3], -0.07%; in [4], -0.47%; in experiment [5], 0.46%. Moreover, the inhibition in experiment [6] is 1.53%; in experiment [7] it was 2.27%; in experiment [8] it was 10.1%; in [9] it was -8.81%.

As for `COc1ccc2ncnc(Nc3ccc(OCc4ccccc4)cc3)c2c1`, the inhibition in experiment [10] was -1.42%; in [1] it was 0.31%; in experiment [2], 3.44%; in experiment [3], -0.61%; in [4], 0.47%; in experiment [5], 2.33%. Besides, the inhibition in [6] was 2.78%; in experiment [7], -6.57%; in [8] it was -2.45%; in experiment [9], -7.36%.

On to `C[C@@H](Oc1cc(-n2cnc3ccc(OC[C@@H](O)CO)cc32)sc1C(N)=O)c1ccccc1Cl`, for which the inhibition in experiment [10] is 1.05%; in [1], -2.19%; in experiment [2], 1.45%; in experiment [3], -2.74%; in experiment [4], -0.42%; in [5], -2.28%. In addition, the inhibition in [6] is -0.49%; in [7], -7.17%; in [8], -4.24%; in [9] it was -7.41%.

As to `COc1cc2ncn(-c3cc(OCc4ccccc4S(C)(=O)=O)c(C#N)s3)c2cc1OC`, the inhibition turned out to be 0.22% in experiment [10]; 6.88% in experiment [1]; 5.61% in [2]; 0.99% in [3]; 2.17% in experiment [4]; 4.63% in experiment [5]. For the same molecule, the inhibition in experiment [6] was found to be 5.52%; in [7], 3.87%; in [8], 4.97%; in experiment [9], 4.22%.

On to `Cc1ccc2c(c1)/C(=N/Nc1ccc(S(N)(=O)=O)cc1)C(=O)N2`, for which the inhibition was 17.1% in experiment [10]; -1.7% in experiment [1]; 5.13% in [2]; 0.16% in experiment [3]; -0.31% in experiment [4]; 0.21% in experiment [5]. Besides, the inhibition in experiment [6] is -1.09%; in [7], -8.51%; in experiment [9] it was -4.78%.

In the case of `NS(=O)(=O)c1cccc(Nc2cc(-c3ccc(F)cc3)n[nH]2)c1`, the inhibition was 0.86% in experiment [10]; 3.94% in [1]; 8.53% in [2]; 1.36% in experiment [3]; 1.54% in experiment [4]; 3.88% in experiment [5]. For the same molecule, the inhibition in experiment [6] is 4.82%; in [7] it was 10.3%; in [8] it was 11.7%; in [9] it was 2.82%.

On to `Nc1nccc(-c2c(-c3ccc(F)cc3)ncn2CCCN2CCOCC2)n1`, for which the inhibition is 11.2% in experiment [10]; 9.14% in experiment [1]; 6.55% in [2]; 1.64% in experiment [3]; 1.75% in experiment [4]; 5.89% in [5]. The inhibition in [6] was 4.41%; in [8] it was 3.01%; in experiment [9] it was -1.31%.

As for `Cc1ccc(C(=O)NC2CC2)cc1-c1ccc2[nH]ncc2c1`, the inhibition is -0.24% in [10]; -0.61% in [1]; -2.6% in experiment [2]; -3.3% in [3]; -4.55% in [4]; -4.8% in experiment [5]. Besides, the inhibition in experiment [6] is -3.91%; in experiment [7] it was -4.55%; in experiment [8], -2.43%; in experiment [9], 1.46%.

In the case of `CCCN1CCCC(c2ccc(Nc3nc(Nc4cc(F)ccc4C(N)=O)c4cc[nH]c4n3)c(OC)c2)C1` (stereo not drawn), the inhibition in experiment [10] is -1.5%; in experiment [1], 7.38%; in experiment [2], 9.12%; in experiment [3] it was 2.49%; in experiment [4] it was 3.33%; in [5], 4.64%. Moreover, the inhibition in [6] turned out to be 5.56%; in experiment [7], 1.21%; in [8] it was 6.67%; in experiment [9], 2%.
